{
  "source": "PubChem BioAssay (NCI)",
  "note": "The panel holds about 83,000 compounds, 20% with a hit somewhere; the sample as a whole holds those more often.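 48-hour exposure, single concentration, 96-well plates; percent growth endpoint where 0 means no net growth. Active: below 10.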 Values without a mark were called inactive. Activity calls are given as the source filed them.",
  "data": [
    {"test_system": "LOX IMVI melanoma", "experiment": "NCI-60 one-dose screen, 48 h (100 = growth as untreated, 0 = no growth, -100 = all killed)", "details": "10 µM unless noted", "values": [
      {"molecule": "c1ccc(CNc2ncnc3ccc(-c4cnc5[nH]ncc5c4)cc23)cc1", "growth": "52.7%"},
      {"molecule": "O=C(CCN1C(=O)/C(=C/c2ccccc2)SC1=S)N1CCOCC1", "growth": "0.309% (active)"},
      {"molecule": "OC1CCN(CCCOc2c3ccccc3nc3c2oc2ccc(Cl)cc23)CC1", "growth": "-73.8% (active)"},
      {"molecule": "CN1C(=O)N(c2ccccc2)C2N=C(N/N=C/c3ccccc3)SC21", "note": "(centres undefined)", "growth": "23.2%"},
      {"molecule": "CN(C)c1ccc(-c2c(NC(C)(C)C)nc3c(OCCc4ccccc4)cccn23)cc1", "growth": "11.5%"},
      {"molecule": "CN1C(=S)N(C)C2C1NN=C1SC(c3ccccc3)=CC(=O)N12", "note": "(centres undefined)", "growth": "92.2%"},
      {"molecule": "C[C@@H](Nc1c(C#N)cnc2ccc(-c3cnc(N)nc3)cc12)c1ccccc1", "growth": "11.7%"},
      {"molecule": "O=C1Nc2ccc(Cl)cc2/C1=C/c1ccc(OCC(=O)c2ccc(Br)cc2)cc1", "growth": "108%"},
      {"molecule": "CCN1C(=S)N(CC)C2C1N=C(SC)N2/N=C/C=C/c1ccccc1[N+](=O)[O-]", "note": "(centres undefined)", "growth": "116%"},
      {"molecule": "NS(=O)(=O)c1cccc(Nc2nc(SCC(=O)c3ccc(Cl)cc3)nc3ccccc23)c1", "growth": "28.7%"},
      {"molecule": "O=C(CN1C(=O)/C(=C/c2ccccc2)SC1=S)N1CCOCC1", "growth": "-34.9% (active)"},
      {"molecule": "Nc1c(C(=O)Nc2ccc(Cl)cc2)sc2nc(-c3cnccn3)cc(-c3cccs3)c12", "growth": "-16.8% (active)"},
      {"molecule": "COc1ccccc1C(=O)CSc1nc(Nc2ccc(S(N)(=O)=O)cc2)c2ccccc2n1", "growth": "16.1%"},
      {"molecule": "Clc1ccc(Cc2nnc3sc(-c4cccnc4)nn23)cc1", "growth": "96.7%"},
      {"molecule": "Cc1c(NC(=O)CSc2nc3sc4c(c3c(=O)n2-c2ccc(Cl)cc2)CCCC4)c(=O)n(-c2ccccc2)n1C", "growth": "89.5%"},
      {"molecule": "CCOC(=O)c1c(Nc2ccccc2)nn2c(N)c(C#N)c(-c3ccc(OC)cc3)nc12", "growth": "71%"},
      {"molecule": "N=C1CC(=O)NN1C(=O)CSc1nc2sc3c(c2c(=O)n1-c1ccc(Cl)cc1)CCCC3", "growth": "97.1%"},
      {"molecule": "Clc1ccc2c(NCCCn3ccnc3)c3oc4ccc(Cl)cc4c3nc2c1", "growth": "22.4%"},
      {"molecule": "CCN1C(=S)N(CC)C2C1NN=C1SC(c3ccccc3)=CC(=O)N12", "note": "(centres undefined)", "growth": "100%"},
      {"molecule": "COc1ccc(COc2ccc(/C=C3/C(=O)Nc4cc(Cl)ccc43)cc2)cc1", "growth": "94.8%"},
      {"molecule": "CC(=O)Oc1ccccc1C(=O)Nc1cc(C(C)C)ccc1C", "growth": "12.4%"},
      {"molecule": "COc1ccc(N/N=C/c2c(-c3ccc(S(C)(=O)=O)cc3)nc3ccccn23)cc1", "growth": "16.6%"},
      {"molecule": "O=C(CSc1nc2sc3c(c2c(=O)n1-c1ccc(Cl)cc1)CCCC3)N/N=C/c1ccc(F)cc1", "growth": "95.9%"},
      {"molecule": "CC(C)NC(=O)c1cc(-c2ccc(NC(=O)Nc3ccc(N4CCOCC4)c(C(F)(F)F)c3)cc2)nc2cccnc12", "growth": "47.9%"},
      {"molecule": "O=C(CCN1C(=O)/C(=C/c2ccccc2F)SC1=S)N1CCOCC1", "growth": "-34.1% (active)"},
      {"molecule": "O=C1Nc2cc(Cl)ccc2/C1=C\\c1ccc(OCc2ccc([N+](=O)[O-])cc2)cc1", "growth": "65.8%"},
      {"molecule": "CCN(CC)c1ccc(C=O)c(OCc2cn(CC(=O)Nc3ccc(Cl)cc3)nn2)c1", "growth": "58.8%"},
      {"molecule": "CCCC(=O)NC(c1ccc2c(c1)OC(F)(F)O2)c1cc(C)c2cccnc2c1O", "note": "(centres undefined)", "growth": "21.1%"},
      {"molecule": "C[C@@H]1CN(c2ccc3ncc(C#Cc4cncc(C(=O)Nc5ccc(CN6CCN(C)CC6)c(C(F)(F)F)c5)c4)n3n2)C[C@H](C)O1", "growth": "-87.7% (active)"},
      {"molecule": "COc1cc(OC)c(C2SCC(=O)N2Nc2ncnc3ccccc23)cc1OC", "note": "(centres undefined)", "growth": "117%"},
      {"molecule": "CN(C)CCCOc1c2ccc(Cl)cc2nc2c1oc1ccccc12", "growth": "-84.8% (active)"},
      {"molecule": "C#C[C@]1(O)CC[C@H]2[C@@H]3CC=C4c5sc(Nc6ccc(Cl)cn6)nc5CC[C@]4(C)[C@H]3CC[C@@]21C", "growth": "0.11% (active)"},
      {"molecule": "COc1cc2cc(Oc3ccc(NC(=O)c4cccc(C(F)(F)F)c4)cc3)c(C)nc2cc1OCCN1CCCCC1", "growth": "-93.6% (active)"},
      {"molecule": "Cc1ccc(C(=O)Nc2cccc(C(F)(F)F)c2)cc1Nc1nc(-c2cnccn2)nc2c1cnn2C", "growth": "62.3%"}
    ]},
    {"test_system": "SK-MEL-28 melanoma", "experiment": "NCI-60 one-dose screen, 48 h (100 = growth as untreated, 0 = no growth, -100 = all killed)", "details": "10 µM unless noted", "values": [
      {"molecule": "CC(O)C(NC(=O)C1CCCN1C(=O)CNC(=O)C1CC(=O)NCC(=O)NC(Cc2c[nH]c3ccccc23)C(=O)NC(Cc2ccc(O)cc2)C(=O)NCC(=O)NC(CO)C(=O)NC(CCC(N)=O)C(=O)NC(Cc2c[nH]c3ccccc23)C(=O)N1)C(=O)NCC(=O)NC(CCC(N)=O)C(=O)NC(CCCNC(=N)N)C(=O)NC(CC(=O)O)C(=O)O", "note": "(centres undefined)", "growth": "99.6%"},
      {"molecule": "COc1ccc(C(=O)/C=C/c2ccc(OCc3ccc(Cl)cc3)c(OC)c2)cc1OC", "growth": "83.3%"},
      {"molecule": "O=C(CCN1C(=O)/C(=C/c2ccccc2)SC1=S)N1CCOCC1", "growth": "85.6%"},
      {"molecule": "CN1C(=O)N(c2ccccc2)C2N=C(N/N=C/c3ccccc3)SC21", "note": "(centres undefined)", "growth": "61.3%"},
      {"molecule": "CN1C(=S)N(C)C2C1NN=C1SC(c3ccccc3)=CC(=O)N12", "note": "(centres undefined)", "growth": "102%"},
      {"molecule": "C#Cc1nc(C2=C(C)C(=N\\O)/C(=N/O)C2)cs1", "growth": "111%"},
      {"molecule": "O=C1Nc2ccc(Cl)cc2/C1=C/c1ccc(OCC(=O)c2ccc(Br)cc2)cc1", "growth": "99.3%"},
      {"molecule": "O=C(CN1C(=O)/C(=C/c2ccccc2)SC1=S)N1CCOCC1", "growth": "96.5%"},
      {"molecule": "Clc1ccc(Cc2nnc3sc(-c4cccnc4)nn23)cc1", "growth": "109%"},
      {"molecule": "CCOC(=O)c1c(Nc2ccccc2)nn2c(N)c(C#N)c(-c3ccc(OC)cc3)nc12", "growth": "78.4%"},
      {"molecule": "N=C1CC(=O)NN1C(=O)CSc1nc2sc3c(c2c(=O)n1-c1ccc(Cl)cc1)CCCC3", "growth": "108%"},
      {"molecule": "Clc1ccc2c(NCCCn3ccnc3)c3oc4ccc(Cl)cc4c3nc2c1", "growth": "94%"},
      {"molecule": "COC(=O)C(C)NS(=O)(=O)/N=C1\\NC(=O)NC1=C(Cl)Cl", "note": "(centres undefined)", "growth": "99.4%"},
      {"molecule": "CC(=O)Oc1ccccc1C(=O)Nc1cc(C(C)C)ccc1C", "growth": "18%"},
      {"molecule": "CC(C)NC(=O)c1cc(-c2ccc(NC(=O)Nc3ccc(N4CCOCC4)c(C(F)(F)F)c3)cc2)nc2cccnc12", "growth": "59.2%"},
      {"molecule": "O=C(CCN1C(=O)/C(=C/c2ccccc2F)SC1=S)N1CCOCC1", "growth": "85.1%"},
      {"molecule": "O=C1Nc2cc(Cl)ccc2/C1=C\\c1ccc(OCc2ccc([N+](=O)[O-])cc2)cc1", "growth": "84.7%"},
      {"molecule": "CCN(CC)c1ccc(C=O)c(OCc2cn(CC(=O)Nc3ccc(Cl)cc3)nn2)c1", "growth": "92.7%"},
      {"molecule": "COc1cc(OC)c(C2SCC(=O)N2Nc2ncnc3ccccc23)cc1OC", "note": "(centres undefined)", "growth": "104%"},
      {"molecule": "COc1cc2cc(Oc3ccc(NC(=O)c4cccc(C(F)(F)F)c4)cc3)c(C)nc2cc1OCCN1CCCCC1", "growth": "-88.5% (active)"}
    ]}
  ]
}
